Results as given in PubChem BioAssay AID449762 (Southern Research Specialized Biocontainment Screening …, 2010).
Out of some 330,000 compounds screened, about 1,900 (0.58%) were called active. Roughly 4% stayed inconclusive and do not appear here. Only a sample is shown. Entries with a potency or affinity are not part of this list. Values without a mark were called inactive. Cut-off read from the data, not from the text of the source: inconclusive = inhibition above about 70% without an active follow-up result; inactive = below that.

Test: M. tuberculosis growth inhibition, HTS (AID 449762);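 note: bacterial growth assessed after seven days of incubation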
Conditions: M. tuberculosis H37Rv growth inhibition, 7H9 media; at 25 µM; stronger effect = higher value

Compound	inhibition [%]
CCCCn1cnc2c1c(=O)n(CC(=O)c1cc(C)n(C)c1C)c(=O)n2CC(C)C	5.57
Cc1ccc(CN2CCN(Cc3ccc4c(c3)OCCO4)CC2CCO)cc1 (stereo not given)	-5.47
O=C(c1nc2ccccc2[nH]1)c1ccccc1[N+](=O)[O-]	13
CN(c1ccccc1)c1nc(-n2ccnc2)nc(-n2ccnc2)n1	5.05
COc1nc(N(c2ccccc2)c2ccccc2)nc(-n2ccnc2)n1	34.2
c1ccc(N(c2ccccc2)c2nc(-n3ccnc3)nc(-n3ccnc3)n2)cc1	-9.38
CCCCNc1nc(-c2ccccc2)nc(-n2ccnc2)n1	10
COC(=O)c1ccc(C2c3c(oc4ccc(F)cc4c3=O)C(=O)N2CCO)cc1 (stereo not given)	-6.43
COc1ccccc1NC(=O)c1ccc2nsnc2c1	5.74
CCN1C(=O)C(CC(=O)NCCc2ccccc2)N(NC(=O)c2cccnc2)C1=S (stereo not given)	12
Clc1ccccc1N=C1SCCS1	-6.64
CSc1ncccc1C(=O)N(C)CC(=O)Nc1ccc(Cl)c(C(F)(F)F)c1	-3
COc1ccccc1N1CCN(C(=O)C2CCN(S(=O)(=O)c3ccc(F)cc3)CC2)CC1	-1.53
CC(=O)Nc1cc(C(=O)N2CCc3ccccc3C2)ccc1Sc1ccc(Cl)cc1	2.06
Cc1nc2c(C)cccn2c(=O)c1NC(=O)c1cccs1	-5.13
C=CCNc1oc(-c2ccc(OC)cc2)nc1C#N	4.44
C=CCNc1oc(-c2ccc(Cl)cc2)nc1C#N	47.3
NS(=O)(=O)c1ccc(NC(=O)CSc2nnc(Cc3cccs3)n2-c2ccccc2)cc1	10.1
O=C(/C=C/c1ccccc1)N1CCN(c2ccccn2)CC1	-12.8
CCc1cc[n+](C2=C([O-])c3ccccc3C(=O)/C2=N\S(=O)(=O)c2cccs2)cc1	2.09

Compound	inhibition [%]
O=C1/C(=N\S(=O)(=O)c2cccs2)C([n+]2ccccc2)=C([O-])c2ccccc21	-2.62
CCCCC1(C(=O)OCC)CC(CN2CCOCC2)OC1=O (stereo not given)	-5.65
CN1CCN(c2ccc(NC(=O)c3cccs3)cc2)CC1	0.58
COC(=O)C1=C(C)Nc2[nH]c(=S)[nH]c(=O)c2C1c1ccc(OC)cc1 (stereo not given)	-7.09
COc1cc(/C=N/Nc2nc(Nc3ccccc3)nc(N3CCCCC3)n2)ccc1OCC(=O)O	58.2
O=C(O)COc1ccc(/C=N/Nc2nc(Nc3ccccc3)nc(N3CCCCC3)n2)cc1	23.6
N/C(=N\OC(=O)CC1CCCCC1)c1ccc([N+](=O)[O-])cc1	-1.51
CCCn1c(=N)c(C(=O)NCC2CCCO2)cc2c(=O)n3cccc(C)c3nc21 (stereo not given)	-2.2
CCOCCCn1c(=N)c(C(=O)NCc2ccc3c(c2)OCO3)cc2c(=O)n3cccc(C)c3nc21	68.2
Brc1ccc(-c2csc(Nc3nc(-c4ccc(Br)cc4)cs3)n2)cc1	8.54
Brc1ccc(-c2csc(-c3ccncc3)n2)cc1	36.4
Cc1ccc(NC(=S)N2CCN(c3ccccn3)CC2)c(C)c1	5.35
Cc1c(N=NC2=C(O)CC(C)(C)CC2=O)cc2c(c1[N+](=O)[O-])C(C)(C)CC2(C)C	6
O=[N+]([O-])c1ccc(Nc2ccc(F)cc2)nc1	-2.27
COc1ccc(NC(=O)COC(=O)c2cc3c(s2)CCC3)cc1	9.83
NC(=O)c1ccc(NC(=O)COC(=O)c2cc3c(s2)CCC3)cc1	6.74
CCN1CCN(c2nc(C)c3c(n2)CC(C)CC3=O)CC1 (stereo not given)	11.3
COC(=O)c1ccc(COc2cc([N+](=O)[O-])cc3cccnc23)cc1	3.92
COC(=O)c1ccc(COc2cc([N+](=O)[O-])cc3cccnc23)o1	-2.4
O=C(CN1c2ccccc2Sc2ccccc21)N/N=C/c1ccc(Cl)cc1Cl	4

Compound	inhibition [%]
COc1ccccc1C(=O)NNC(=O)C12CC3CC(CC(C3)C1)C2	-6.93
Cc1cc(C)c2c(CN3CCN(Cc4ccccc4)CC3)cc(=O)oc2c1	0.88
Cc1ccc2c(CN3CCN(Cc4ccccc4)CC3)cc(=O)oc2c1C	3.31
Fc1ccccc1N1CCN(C(c2ccncc2)c2nnnn2C2CCCC2)CC1 (stereo not given)	-0.2
O=C(NCCO)c1cccc(S(=O)(=O)N2CCCCC2)c1	-4.67
CC1CC(C)CN(C(=O)CN2C(=O)NC3(CCCCCC3)C2=O)C1 (stereo not given)	6.02
N#Cc1c(SCC(=O)OCc2ccccc2)nsc1SCC(=O)OCc1ccccc1	14.1
CC(=O)CSc1nsc(SCC(C)=O)c1C#N	-3.69
CSc1snc(SCC(N)=O)c1C#N	-0.39
COC(=O)CSc1nsc(SCC(=O)OC)c1C#N	-0.76
CCC(C)N(C(=O)COC(=O)c1nc2nc(C)cc(C)n2n1)C1CCS(=O)(=O)C1 (stereo not given)	5.26
CCCOc1ccc(CC2CCC(=O)NC2=O)cc1 (stereo not given)	5.69
COc1ccc(CNS(=O)(=O)c2ccc3c(c2)NC(=O)C(C)S3)cc1 (stereo not given)	6.65
CCc1c(C)sc(NC(=S)N2CC(C)OC(C)C2)c1C(=O)OC (stereo not given)	3.86
CCc1c(C)sc(NC(=S)N2CCN(S(C)(=O)=O)CC2)c1C(=O)OC	0.54
CCN(CC(=O)NCc1ccc(Cl)cc1)C(=O)CN1C(=O)NC(C)(c2ccccc2)C1=O (stereo not given)	-3.75
CCOC(=O)C(C)NC(=O)c1cn(-c2ccc(OC)cc2)c(=O)c2ccccc12 (stereo not given)	3.17
CCC(C)NC(=O)c1cn(-c2cccc(OC)c2)c(=O)c2ccccc12 (stereo not given)	4.02
N#C/C(C(N)=O)=C1/SC=C(c2ccccc2)N1c1ccccc1	-6.75
NS(=O)(=O)c1ccc(NC(=S)NC(=O)c2ccc(Br)o2)cc1	-3.72
